Test results taken from PubChem BioAssay.
Calls of active or inactive are those of the source.

Columns and labels:
Albumin (Bos taurus) = Albumin (Bos taurus) (UniProt P02769); test: compounds binding labelled BSA control protein – biochemical, small-molecule microarray, Alexa647 label, 635/667 nm fluorescence, artefact control for SMM control protein annotation, profiling panel (AID 1118); settings: BSA-A647 binding, fluorescence 635 nm, higher = more signal;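 note: score merges 667 nm emission intensity and signal-to-noise per printed compound spot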
Chain of Albumin (Bos taurus) (P02769 whole entry, looked up): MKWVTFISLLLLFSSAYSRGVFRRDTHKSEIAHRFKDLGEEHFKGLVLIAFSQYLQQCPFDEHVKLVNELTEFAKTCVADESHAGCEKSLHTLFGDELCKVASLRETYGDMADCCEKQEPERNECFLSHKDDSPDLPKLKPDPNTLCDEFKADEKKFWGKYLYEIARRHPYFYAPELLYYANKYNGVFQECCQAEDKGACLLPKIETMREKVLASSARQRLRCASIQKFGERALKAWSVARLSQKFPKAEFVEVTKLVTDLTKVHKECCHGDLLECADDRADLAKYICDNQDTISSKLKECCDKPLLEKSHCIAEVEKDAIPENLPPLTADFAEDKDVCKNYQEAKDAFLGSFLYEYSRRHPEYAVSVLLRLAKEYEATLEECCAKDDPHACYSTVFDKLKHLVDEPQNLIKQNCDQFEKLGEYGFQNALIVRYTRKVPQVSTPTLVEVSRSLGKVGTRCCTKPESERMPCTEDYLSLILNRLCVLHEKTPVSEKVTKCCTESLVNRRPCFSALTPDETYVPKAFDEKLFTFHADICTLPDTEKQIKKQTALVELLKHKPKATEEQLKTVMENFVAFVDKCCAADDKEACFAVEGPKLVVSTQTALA

[1] = probe aXIP binding to arrayed compounds – biochemical, NeuroSMM set, 635/667 nm fluorescence, primary screen (AID 1119); settings: small-molecule microarray, higher = more signal, called active from +8 up or from −8 down;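 note: probe is the protein aXip251-270 applied at 1 µg/mL to compound-printed slides; binding of probe to printed compounds measured as 667 nm fluorescence plus signal to noise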
[2] = probe aNOTCH3 binding on compound microarray – biochemical, small-molecule microarray, 635/667 nm fluorescence, primary screen (AID 1120); settings: higher = more signal;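 note: probe is a biotin-tagged antibody raised against NOTCH3 rather than NOTCH3 protein; score merges spot fluorescence near 667 nm with spot signal to noise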
[3] = probe aNOTCH2 binding on compound microarray – biochemical, small-molecule microarray, 635/667 nm fluorescence, primary screen (AID 1121); settings: higher = more signal;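 note: score merges feature fluorescence read at 667 nm with its signal to noise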
[4] = target: Carbonic anhydrase 2 (Homo sapiens) (UniProt P00918); test: compounds binding carbonic anhydrase 2 – biochemical, small-molecule microarray, Alexa647-labelled CAII, profiling panel (AID 1122); settings: CAII-A647 binding fluorescence, higher = more signal
[5] = COS7 lysate on small-molecule microarray, probe aHis, 635 nm (AID 1123); settings: COS7 cell lysate, fluorescence, higher = more signal;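 note: z-score combines 667nm fluorescence intensity with signal-to-noise per printed compound spot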
[6] = probe aLAP1 signal on lysate-treated microarray – cell lysate, small-molecule microarray, COS7 lysate, primary screen (AID 1124); settings: probe aLAP1, fluorescence, higher = more signal;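 note: lysate comes from COS7 cells expressing LAP1 and is applied at 0.3 µg/mL; score merges spot fluorescence near 667 nm with signal-to-noise over triplicate slides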
Sam68 (KHDRBS1) = test: compounds binding KHDRBS1 protein – biochemical, small-molecule microarray, 635 nm fluorescence, primary screen (AID 1125); settings: higher = more signal;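 note: score merges 667 nm channel intensity with signal to noise over triplicate slides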
[7] = tested on: Chordin-like protein 2 (CHRDL2); test: compounds binding chordin-like 2 – biochemical, small-molecule microarray, 635 nm fluorescence, primary screen (AID 1126); settings: fluorescence 635 nm, higher = more signal;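 note: printed compound slides probed with Chrdl2 protein at 4 µg/mL for 1 h at 4 C; score merges 667 nm emission intensity with signal to noise over three replicate slides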
[8] = target: Concanavalin-A (Canavalia ensiformis) (UniProt P02866); test: compounds binding concanavalin A lectin – biochemical, small-molecule microarray, Alexa647 label, 635 nm, artefact control for SMM control protein annotation, primary screen (AID 1127); settings: ConA-A647 binding fluorescence, higher = more signal;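 note: z combines 667 nm emission intensity with signal-to-noise across three replicate slides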
Chain of Concanavalin-A (Canavalia ensiformis) (P02866 whole entry, looked up): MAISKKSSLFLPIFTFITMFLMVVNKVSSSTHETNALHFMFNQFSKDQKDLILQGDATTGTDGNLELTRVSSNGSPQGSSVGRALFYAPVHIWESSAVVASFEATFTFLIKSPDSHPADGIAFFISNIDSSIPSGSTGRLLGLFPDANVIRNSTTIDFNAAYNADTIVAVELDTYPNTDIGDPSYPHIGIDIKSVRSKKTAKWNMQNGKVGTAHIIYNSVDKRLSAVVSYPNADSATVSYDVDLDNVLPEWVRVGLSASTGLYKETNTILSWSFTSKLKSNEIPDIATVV

Structure (SMILES)	composite z-score (Albumin (Bos taurus))	composite Z-score [1]	composite z-score [2]	composite z-score [3]	composite z-score [4]	composite z-score [5]	composite z-score [6]	composite z-score (Sam68 (KHDRBS1))	composite z-score [7]	composite z-score [8]
C=CCN1Cc2ccccc2C[C@@]2(N=C(c3ccc(OCCCO)cc3)O[C@H]2c2ccccc2)C1=O	0.247	0.667 (inactive)	0.106	-0.0148	0.577	3.06	0.326	1.3	0.185	1.14
[N-]=[N+]=NCc1ccccc1C[C@]1(C(=O)NCC(O)CO)N=C(c2ccc(OCCCO)cc2)O[C@H]1c1ccccc1CN=[N+]=[N-] (stereo not given in full)	0.801	0.496 (inactive)	0.303	-0.108	0.404	3.05	0.137	1.12	-0.86	1.11
C=C(/C(=C/C[C@@H](OC(=O)c1ccncc1)c1ccc(OCCO)cc1)c1cc(C(=O)OC)ccc1OC)C(C)C	0.277	0.443 (inactive)	0.157	-0.124	0.269	1.06	-0.017	1.14	-0.0737	0.695
C=C(CCCC)C(=O)CC[C@@H](OC(=O)c1ccccc1-c1ccccc1C(=O)O)c1cccc(OCCO)c1	-0.658	-0.263 (inactive)	-0.15	-0.154	0.728	0.361	0.742	0.986	1.22	-0.5
CO[C@H]1O[C@H](CO)[C@@H](OC(=O)Nc2ccc(C(F)(F)F)cc2)[C@H](OC(=O)Nc2ccc3c(c2)OCO3)[C@H]1OC(=O)Nc1ccc2c(c1)OCO2	0.72	1.42 (inactive)	0.169	0.0062	0.767	2.67	0.59	1.3	-0.146	1.14
C=C[C@H](COC(C)=O)NS(=O)(=O)c1ccc(Br)cc1	0.0793	0.131 (inactive)	-0.217	-0.106	-0.111	-0.0413	-0.0354	-0.603	1.14	0.43
C=CC[C@]1(C(=O)N(C)C)N=C(c2ccc(OCCCO)cc2)O[C@H]1c1ccccc1N=[N+]=[N-]	1.07	0.298 (inactive)	0.266	0.0805	0.489	2.81	0.55	1.3	-0.811	0.877
C=C(C(=O)CC[C@H](OC(C)=O)c1cccc(OCCO)c1)C(C)C	-0.757	0.562 (inactive)	-0.135	-0.148	-0.382	0.409	-0.326	-0.0177	-1.23	-1.21
COCCOC(=O)N1C(=O)[C@@]2(c3cc(C#CC4(O)CCCCCC4)ccc31)[C@H](c1ccccc1OCCO)N1[C@H](c3ccccc3)[C@H](c3ccccc3)OC(=O)[C@H]1[C@@H]2C(N)=O	-0.205	-0.02 (inactive)	0.0282	-0.0942	0.378	0.994	-0.394	1.31	0.476	1.15
COC(=O)[C@H](Cc1ccccc1)N1CC(/C=C/C2CC2)=C[C@@H]1[C@@H](O)Cc1ccccc1	0.506	-0.325 (inactive)	0.126	-0.166	0.171	0.992	1.66	1.34	0.779	1
O=c1cccc(-c2ccc(C(F)(F)F)cc2)o1	-0.309	-0.275 (inactive)	-0.122	-0.11	-0.14	-0.89	0.0441	-1.03	-0.291	-0.0038
COc1cc(CO)cc(I)c1O[C@H]1C=C(C(=O)NCCO)C[C@@H](N(Cc2ccc(F)cc2)C(=O)C2CCCO2)[C@@H]1O (stereo not given in full)	-0.53	-0.77 (inactive)	-0.154	-0.0781	-0.124	-0.248	-0.144	0.0803	0.325	-0.422
Cc1c(NC(=O)/C(C#N)=C/C=C/c2ccc(N(C)C)cc2)c(=O)n(-c2ccccc2)n1C	0.376	1.02 (inactive)	0.308	0.292	0.456	2.54	-0.154	1.22	0.568	1.1
COCCOC(=O)N1C(=O)[C@@]2(c3cc(C#CC4=CCCCC4)ccc31)[C@H](C(=O)N1CCN(c3ncccn3)CC1)[C@H]1C(=O)O[C@H](c3ccccc3)[C@H](c3ccccc3)N1[C@@H]2c1ccc(O)cc1	0.649	0.215 (inactive)	0.061	-0.0304	0.541	1.09	0.615	1.29	0.204	1.13
Cc1ccc(F)cc1S(=O)(=O)N[C@@H]1CCN(Cc2ccc(Oc3ccccc3)cc2)C1	-0.274	-0.608 (inactive)	0.154	-0.165	0.304	-0.13	-0.305	-0.68	0.861	-0.905
COC(=O)[C@@]1(Cc2ccc(F)cc2)[C@H]2c3cc(C(=O)N4CCCC4)n(CCF)c3C[C@H]2CN1C(=O)c1ccccc1	1.09	0.803 (inactive)	1.82	0.948	0.811	3.46	0.829	0.37	0.294	0.857
COCCOC(=O)N1C(=O)[C@@]2(c3ccccc31)[C@H](c1ccc(OCCO)cc1)N1[C@H](c3ccccc3)[C@H](c3ccccc3)OC(=O)[C@H]1[C@@H]2C(=O)Nc1nc2ccccc2s1	0.903	0.171 (inactive)	-0.0059	-0.0089	0.55	2.74	0.676	1.3	0.232	1.17

Structure (SMILES)	composite z-score (Albumin (Bos taurus))	composite Z-score [1]	composite z-score [2]	composite z-score [3]	composite z-score [4]	composite z-score [5]	composite z-score [6]	composite z-score (Sam68 (KHDRBS1))	composite z-score [7]	composite z-score [8]
COC(=O)Cn1c(C(=O)N2CCCC2)cc2c1C[C@H]1CN(C(=O)c3ccccc3)[C@@](Cc3ccc(F)cc3)(C(=O)OC)[C@@H]21	0.827	-0.14 (inactive)	-0.0888	-0.036	0.885	0.965	0.0395	-1.17	-0.451	-0.432
CCCc1cccc(=O)o1	0.387	-0.75 (inactive)	-0.0665	-0.127	0.43	0.897	0.359	0.699	0.221	0.828
CCCCN1CC=CC23O[C@@H]4C=CCOC(=O)[C@@H]4[C@H]2C(=O)N(CCCO)[C@@H]3C1=O (stereo not given in full)	0.335	0.064 (inactive)	-0.321	-0.179	0.868	0.726	0.95	0.237	-0.565	-0.926
CC=CC(O)C1C=CC2C(=O)N(C)C(=O)C2N1N1CCCCC1 (stereo not given)	1.01	0.298 (inactive)	0.16	0.0701	0.783	2.48	0.466	1.27	-0.0061	0.915
COc1cc2c(cc1OC)CN(C(=O)[C@H]1[C@@H]3C(=O)O[C@@H](c4ccccc4)[C@@H](c4ccccc4)N3[C@@H](c3ccc(OCCO)cc3)[C@]13C(=O)Nc1ccc(C#CCCO)cc13)CC2	0.592	0.524 (inactive)	0.0418	0.0292	0.434	2.2	1.25	1.29	0.0602	1.11
O=C1C2C=CC(C(O)c3cc(C(F)(F)F)cc(C(F)(F)F)c3)N(Nc3ccc([N+](=O)[O-])cc3)C2C(=O)N1c1ccccc1 (stereo not given)	0.888	-0.311 (inactive)	0.37	-0.0523	0.616	2.74	-0.0967	1.33	-0.298	1.15
CC(C)(C)OC(=O)CC[C@@]1(C(=O)O)N=C(c2ccc(OCCCO)cc2)O[C@@H]1c1ccccc1CN=[N+]=[N-]	0.939	0.242 (inactive)	0.1	0.046	0.849	2.23	0.312	0.76	-0.309	1.18
COCCOC(=O)N1C(=O)[C@@]2(c3cc(C#CCC(C(=O)OC)C(=O)OC)ccc31)[C@H](c1ccc(OCCO)cc1)N1[C@H](c3ccccc3)[C@H](c3ccccc3)OC(=O)[C@H]1[C@@H]2C(=O)N1CCN(c2ncccn2)CC1	0.758	-0.341 (inactive)	0.196	-0.14	0.35	2.33	0.265	1.29	0.293	1.1
C=CCNC(=O)[C@@H]1[C@H]2C(=O)O[C@H](c3ccccc3)[C@H](c3ccccc3)N2[C@H](c2ccc(OCCO)cc2)[C@@]12C(=O)N(C(=O)OCCOC)c1ccc(C#CC3=CCCCC3)cc12	0.498	0.223 (inactive)	0.144	-0.0832	0.621	0.634	0.923	1.3	0.606	1.15
COCCOC(=O)N1C(=O)[C@@]2(c3ccccc31)[C@H](C(=O)N1CCN(c3ncccn3)CC1)[C@H]1C(=O)O[C@H](c3ccccc3)[C@H](c3ccccc3)N1[C@@H]2c1ccc(OCCO)cc1	0.329	2.41 (inactive)	0.32	-0.0029	0.512	1.36	0.341	1.12	0.292	1.13
C=CC[C@@]1(C(=O)O)N=C(c2ccc(OCCCO)cc2)O[C@@H]1c1ccccc1	0.771	1.76 (inactive)	-0.293	0.247	0.527	2.71	0.724	0.732	-0.713	-0.587
CCOC(=O)[C@H]1C/C=C/C[C@H](C(=O)OCC)C(=O)O[C@H]2[C@@H](OC)O[C@H](CO)[C@@H](OC(=O)Nc3ccc(OC)cc3)[C@@H]2OC1=O	0.441	0.937 (inactive)	0.292	0.0196	0.475	0.984	1.16	1.32	0.37	0.92
CCOC(=O)C1=CC[C@@H](c2ccc([N+](=O)[O-])cc2)N(S(=O)(=O)c2ccc(C)cc2)[C@H]1c1ccccc1	0.845	0.312 (inactive)	0.233	-0.0297	0.373	2.21	0.359	1.28	0.402	0.842
CC(=O)n1cc(C(O)C2C=CC3C(=O)N(Cc4ccccc4)C(=O)C3N2n2cnnc2)c2ccccc21 (stereo not given)	0.136	-0.213 (inactive)	0.0576	-0.0304	0.444	0.983	0.281	-0.0572	-0.243	0.458
CCCC[C@@H]1C[C@H]1[C@@H](NC(=O)c1ccccc1)c1ccc(Cl)cc1	-0.413	0.0169 (inactive)	-0.414	-0.179	-0.527	0.847	-0.905	-1.35	-2.74	-1.6
CC[C@H]1C2=C3C(CC[C@H]4C(OCc5ccc(F)cc5C(F)(F)F)OC[C@](C)([C@@H]34)N(C(=O)OC(C)(C)C)C2)C2COC(=O)OCC21 (stereo not given in full)	0.911	0.572 (inactive)	0.367	0.0755	0.578	2.62	0.494	1.32	-1.64	0.994
